Data as given in ChEMBL document CHEMBL1201862, “PubChem BioAssay data set” (2004).

Species: Homo sapiens
Experiment: Quantitative High-Throughput Screen for Compounds Blocking the Interaction Between CBF-beta and RUNX1 for the Treatment of Acute Myeloid Leukemia: Summary. [Related pubchem assays (depositor defined):AID1477, AID504370, AID504374, AID504375]; call rule not given here
Format: functional

Potency, active:
COC(=O)c1ccc(C)c(-n2c(C)cc(C=O)c2C)c1 112 nM, c1coc(-c2ccnc3ncnn23)c1 100 nM, O=C1C2C3C=CC(C4CC34)C2C(=O)N1/N=C/c1cccs1 (stereo not given) 112 nM, CN1CCCN(C(=O)/C=C/c2ccc(Cl)cc2Cl)CC1 126 nM, N[C@@H](CCCCNC(=O)CCCC[C@@H]1SC[C@H]2NC(=O)N[C@H]12)C(=O)O 398 nM, COC(=O)c1ccc(N=NNc2ccc(C(=O)OC)cc2)cc1 112 nM, CCOc1ccc(CN(C)CC(=O)Nc2cc(C)c(C)cc2[N+](=O)[O-])cc1.CN(C)C=O 141 nM, O=C(O)c1cccc(NC(=S)N/N=C/c2cccc(O)c2)c1 141 nM, NNc1nc2cccnc2n(CCNc2ncc(C(F)(F)F)cc2Cl)c1=O 126 nM, COc1cc([N+](=O)[O-])cc(/C=N/NC(=O)c2ccc(C)nc2)c1O 141 nM
